Screening results (PubChem BioAssay)
Sampled rows, rich in hits. Any-hit rate of the full collection: about 0.77%.
Calpain2 inh – inhibitors of pig calpain II; purified calpain II, fluorogenic peptide substrate, 30 min; inhibition, % at 16 µM; 220,000 compounds, 0.37% hits; AID 1236;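 active = inhibition above about 50%, limit read from the data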
zVAD death inh – blocks zVAD induced death of L929 cells | L929 zVAD necroptosis rescue, ATP luminescence, 24 h; with zVAD 60 µM | viability rescue, % at 10 µM | 220,000 compounds, 0.38% hits;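 active = activation, scaled between plate controls, above about 75%, limit read from the data; inactive = activation under that limit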
TNF death inh – blocks TNF-alpha induced death of Jurkat FADD-/- cells; 220,000 compounds, 0.068% hits; AID 463075; Jurkat FADD-/- TNF necroptosis rescue, ATP luminescence, 24 h; 0 = TNF only, 100 = no-TNF cells; activation (protection from cell death), % at 10 µM;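 active = activation, meaning protection from cell death, of at least 50% relative to plate controls; inactive = activation below 50%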;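 note: necroptosis triggered by 40 ng/mL TNF-alpha added together with compound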
HSV augment – HSV replication enhancement; HSV replication augmentation in cells, fold increase; maximum fold increase; 220,000 compounds, 0.005% hits; in the data active = maximum fold increase above about 1.5; inconclusive = no clear call, values can overlap the other calls; tested in PC3 cells
A number is an active result; . = inactive; ? = inconclusive; / = no result given; ! = a repeat was not active.

SMILES	Calpain2 inh	zVAD death inh	TNF death inh	HSV augment
CCn1c(NC(C)=O)nc2ccccc21	.	.	.	.
CCN(CC)CCCNC1=C(Cl)C(=O)c2ccccc2C1=O	51	.	.	.
Cc1ccc(NCC(=O)N/N=C/c2c[nH]c3ccccc23)cc1	70.0	.	.	.
CCOC(=O)c1ccc(N2CCN(C(C)=O)CC2)c(NC(=O)c2cccnc2)c1	.	.	.	.
Cc1ccc(/C=C2\SC(=S)N(CC(=O)Nc3ncc(Cc4ccccc4Cl)s3)C2=O)cc1	.	.	.	/
Cc1ccc2nc(NC(=O)CN(C)S(=O)(=O)c3cccc4nsnc34)sc2c1	53	.	.	.
O=C(CSCC(=O)Nc1nc(-c2ccc3c(c2)OCO3)cs1)Nc1nccs1	.	.	.	.
CN1CCN(c2ccc(NC(=O)c3cccs3)cc2)CC1	.	.	.	.
O=S(=O)(Nc1ccccc1)c1ccc2c(c1)CCO2	.	.	52	?
COc1cccc(/C=N/Nc2nc3ccccc3[nH]2)c1OC	.	.	.	.
O=S(=O)(c1ccccc1)N(CC1CO1)c1cccc2ccccc12 (stereo unspecified)	.	.	.	.
Cc1ccc(-c2nnc(SCC(=O)N3CC(C)CC(C)C3)o2)cc1C (stereo unspecified)	.	.	.	.
Cc1nc(SCC(=O)Nc2ccccc2)c2oc3ccccc3c2n1	.	.	.	.
C=C(C)CNC(=S)N/N=C/c1c(F)cccc1F	57.0	.	.	.
Cc1nc(SCC(=O)NC(C)c2ccccc2)c2oc3ccccc3c2n1 (stereo unspecified)	57.2	.	.	.
COc1ccc(C2N(C(=O)c3ccccc3)CCN2C(=O)c2ccc(C)cc2)cc1 (stereo unspecified)	.	.	.	.
Cc1ccc(CNC(=O)c2oc3ccc(S(=O)(=O)N4CCOCC4)cc3c2C)cc1	57	.	.	.
NC(=S)N/N=C/c1ncc(C(F)(F)F)cc1Cl	.	.	.	.
Cc1cc(C)c2cc(CN(Cc3ccco3)C(=S)NCC3CCCO3)c(=O)[nH]c2c1 (stereo unspecified)	.	.	.	.
CCN1CCN(C(c2cccs2)C(C)NS(=O)(=O)c2ccccc2)CC1 (stereo unspecified)	56.8	.	.	.
CCOC(=O)C1=C(COC(=O)C2(C)CC2(Cl)Cl)NC(=O)NC1c1ccccc1 (stereo unspecified)	.	.	.	.
O=C(c1ccc(C(F)(F)F)cc1)C1CCCN(C(=O)CN2C(=O)CSC2=O)C1 (stereo unspecified)	.	.	.	.
COc1ccc(C2CN=NC2C(=O)c2ccccc2)cc1 (stereo unspecified)	.	.	79	.
Cn1c(=O)n(C)c2cc([N+](=O)[O-])c(N3CCN(CCO)CC3)cc21	66	.	.	.
CCCCNC(=O)c1cc2ccccc2s1	.	.	.	.
SMILES	Calpain2 inh	zVAD death inh	TNF death inh	HSV augment
O=C(CSC(=S)N1CCOCC1)N1N=CCC1c1ccccc1 (stereo unspecified)	.	.	50	.
CCc1cc2c3c(c1)C(C)CC(C)(C)N3C(=O)/C2=C1\SC(=O)NC1=O (stereo unspecified)	57	.	.	.
Cc1c(C(=O)NCc2ccccc2)oc2ccc(S(=O)(=O)N3CCCC3)cc12	.	.	.	.
CCC1=C[C@H]2CN(C1)Cc1c([nH]c3ccccc13)[C@@](C(=O)OC)(c1cc3c(cc1OC)N(C)[C@H]1[C@@](O)(C(=O)OC)[C@H](OC(C)=O)[C@]4(CC)C=CCN5CC[C@]31[C@@H]54)C2	/	/	/	.
Cc1cc(C)c(C)c(S(=O)(=O)N[C@@H](C)C(=O)OCC(N)=O)c1C	.	.	.	.
Cc1nc(-c2ccc(S(=O)(=O)Nc3ccc(Br)cc3Cl)s2)cs1	63	.	.	.
CCN(CC)S(=O)(=O)c1ccc2oc(C(=O)NCc3ccc(C)cc3)c(C)c2c1	63	.	.	.
Cn1nc(OCC(=O)O)cc1C(F)(F)F	.	.	.	.
COc1ccc(NC(=O)C2CCCN(S(=O)(=O)c3cccc4cccnc34)C2)c(OC)c1 (stereo unspecified)	124	.	.	.
O=C(Nc1ccc(Cl)cc1)NC1CCCCC1Cc1ccco1 (stereo unspecified)	53	.	.	.
Cc1[nH]c2ccccc2c1C(=O)COC(=O)c1ccc2c(=O)n3c(nc2c1)CCC3	.	.	.	.
Cc1ccc(S(=O)(=O)N2CCOC2CNC(=O)C(=O)NCc2ccncc2)cc1 (stereo unspecified)	.	.	.	.
COc1ccc(COC(=O)Nc2cc3c(C(F)(F)F)nn(C)c3s2)cc1	62	.	.	.
O=C(CN1CCN(C(c2ccccc2)c2ccccc2)CC1)N1N=CCC1c1ccccc1 (stereo unspecified)	.	.	68	.
COc1ccccc1NC(=O)COC(=O)C12CC3CC(CC(Cl)(C3)C1)C2	62	.	.	.
NC(=O)C1CCN(C(=O)Nc2csc3ccccc23)CC1	.	.	.	.
CO/N=C/c1ccc(Sc2ccccc2N)c([N+](=O)[O-])c1	61.6	.	.	.
Cc1ccccc1OCCNC(=O)CSc1ccc(C(F)(F)F)cc1[N+](=O)[O-]	.	.	.	.
Cn1cc([N+](=O)[O-])c(C(=O)Nc2cc(Oc3cccnc3)cc([N+](=O)[O-])c2)n1	59	.	.	.
CCCCNC(=O)c1ccccc1C(=O)NCCCC	91.4	.	.	.
CC(C)c1ccc(/C=C/C2=NNC(=O)CC2)cc1	92	.	.	.
Cc1csc(SCC(=O)NC(=O)NC2CCCC2)n1	.	.	56	.
O=C(COC(=O)c1ccccc1O)Nc1cccnc1Cl	.	.	.	.
O=C(COC(=O)CC12CC3CC(CC(C3)C1)C2)Nc1cccnc1Cl	59	.	.	.
CN(C(=O)C(Cl)Cl)C1CC2C=CC1C2 (stereo unspecified)	.	.	.	.
SMILES	Calpain2 inh	zVAD death inh	TNF death inh	HSV augment
COC(=O)CNC(=O)c1sc2ncn(CC(=O)Nc3ccc(C)c(Cl)c3)c(=O)c2c1C	51.6	.	.	.
Cn1c(=O)c2c(ncn2CC(=O)N/N=C/C=C\c2ccccc2[N+](=O)[O-])n(C)c1=O	.	.	.	.
CCc1ccc2c(c1)C(c1ccc([N+](=O)[O-])cc1)=NNC(c1ccc(C)cc1)=N2	61	.	.	.
NC(=S)N/N=C/c1coc2c(ccc3ccccc32)c1=O	73.0	.	.	.
COc1ccc(-c2nn3c(C4CCCCC4)nnc3s2)cc1OC	.	.	.	.
COc1ccc2ncn(-c3ccccc3)c2c1	.	88	.	.
CC(O)CNC(=O)Cc1cc(=O)[nH]c(=O)[nH]1 (stereo unspecified)	.	.	.	.
COc1ccc(NC(=O)Nc2cccc(OC)c2)cc1	/	.	.	.
O=C(O)CC12CSc3[nH]c(=O)sc3C1c1ccccc1OC2=O (stereo unspecified)	54.2	.	.	.
COc1ccc(OC)c(NC(=O)COC(=O)CSc2ccc(Cl)cc2)c1	90.3	/	.	.
CC(=O)Nc1cccc(NC(=O)Nc2cccc(Cl)c2C)c1	.	.	.	.
Cc1ccccc1NC(=O)COC(=O)C1(C)CC1(Cl)Cl (stereo unspecified)	.	.	.	.
